From PubChem BioAssay (Tox21)
Inconclusive results are not listed. Calls of active or inactive are those of the source. Unless noted, the call rests on the fitted dose curve; in most records, active means well fitted curve in the direction sought with a large enough effect in the repeat runs; inconclusive means weak or mixed curves; inactive means no such curve, though single readings can be large; an effect the other way counts as inactive or inconclusive.

Columns and labels:
[1] = molecular target: Progesterone receptor (Homo sapiens) (UniProt P06401); assay: qHTS assay to identify small molecule agonists of the progesterone receptor (PR) signaling pathway (AID 1346784; calls by dose curve; further: nearly all actives have a fitted effect of over 30% in size)
Procedure, shortened: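 Agonist qHTS: compounds pinned onto 3,000 PR-UAS-bla HEK 293T cells per well in charcoal-stripped serum medium, 16hr at 37C, then beta-lactamase activity measured by LiveBLAzer FRET fluorescence after 2 hours at room temperature.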

[2] = molecular target: Progesterone receptor (Homo sapiens) (UniProt P06401); assay: qHTS assay to identify small molecule antagonists of the progesterone receptor (PR) signaling pathway (AID 1346795; active means well fitted inhibition curve with a large enough effect in the signal ratio in the repeat runs, not every such curve was filed as active; the % refers to the signal ratio)
Procedure, shortened: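 Antagonist mode with agonist R5020 at 1 nM final and 16 hr incubation at 37C. Reporter was beta-lactamase driven by UAS in HEK293T (PR-UAS-bla), 2% charcoal-stripped serum; signal from LiveBLAzer FRET substrate, 2 hr at room temperature.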

[3] = qHTS assay to identify small molecule antagonists of the progesterone receptor (PR) signaling pathway - cell viability counter screen (AID 1346798); further: series mostly up to about 92 µM; nearly all actives have a fitted effect of over 50% in size
Procedure, shortened: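 Cytotoxicity read as CellTiter-Glo luminescence (30 min, room temperature) in the same wells as the beta-lactamase readout. HEK293T PR-UAS-bla cells in charcoal-stripped 2% FBS received compound and R5020, then 16 h at 37C, 5% CO2.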

[4] = qHTS assay to identify small molecule agonists of the progesterone receptor (PR) signaling pathway - cell viability counter screen (AID 1346799; calls by dose curve; further: nearly all actives have a fitted effect of over 45% in size)
Procedure, shortened: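 Cytotoxicity measured by CellTiter-Glo luminescence (30 min, RT) in the same wells as the PR beta-lactamase agonist read. Those HEK293T cells had 16 h compound treatment at 37 C in 2% charcoal-stripped FBS medium.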

[5] = qHTS assay to identify small molecule antagonists of the TGF-beta/Smad signaling pathway - cell viability counter screen (AID 1346824); further: nearly all actives have a fitted effect of over 50% in size
Procedure, shortened: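 SBE-bla HEK 293T cells, incubated overnight, then compound plus 0.25 ng/mL TGF-beta1 (stock added) for 5 hr at 37 C. Viability was read in the same wells by CellTiter-Glo luminescence after 30 min at room temperature.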

[6] = qHTS assay to identify small molecule agonists of the TGF-beta/Smad signaling pathway - cell viability counter screen (AID 1346829); further: top concentration of the series differs between compounds; nearly all actives have a fitted effect of over 45% in size
Procedure, shortened: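 Compound-treated SBE-bla HEK 293T cells (5 hr, 37 C) were assessed for viability with CellTiter-Glo in parallel with the reporter read.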

[7] = Human pregnane X receptor (PXR) small molecule agonists, qHTS cell viability counter screen (AID 1346977); further: nearly all actives have a fitted effect of over 50% in size
Procedure, shortened: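 Same-well viability read: CellTiter-Fluor added after 23 hr compound exposure, fluorescence measured 1 hr later. Cells were PXR-Luc HepG2 seeded at 2,000/well in 5% charcoal-stripped FBS medium, rested 5 hr before dosing at 37 C.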

[8] = Caspase-3/7 induction in HepG2 cells by small molecules, qHTS assay (AID 1346978); further: nearly all actives have a fitted effect of over 15% in size
Procedure, shortened: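 Wild-type HepG2 cells, 2,000/well, settled 5 hr at 37 C and 5% CO2, then compound-treated for 17 hr; caspase-3/7 activity read by luminescent Caspase-Glo 3/7 after 30 min at room temperature.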

[9] = Caspase-3/7 induction in CHO-K1 cells by small molecules, qHTS cell viability counter screen (AID 1346979); further: nearly all actives have a fitted effect of over 35% in size; further: potency means the concentration at half of the fitted maximal effect
Procedure, shortened: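 Cytotoxicity counter screen: CellTiter-Fluor added to compound-treated wild-type CHO-K1 cells at 16 h (37C, 5% CO2), fluorescence measured 1 h later; same wells as caspase-3/7 measurement.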

[10] = Caspase-3/7 induction in CHO-K1 cells by small molecules, qHTS assay (AID 1346980); further: nearly all actives have a fitted effect of over 15% in size
Procedure, shortened: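 Wild-type CHO-K1 cells exposed to compounds for 17hr at 37 C, 5% CO2. Caspase-3/7 activity then measured by Caspase-Glo 3/7 luminescence after 30min at room temperature.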

[11] = Caspase-3/7 induction in HepG2 cells by small molecules, qHTS cell viability counter screen (AID 1346981); further: series mostly up to about 92 µM; nearly all actives have a fitted effect of over 30% in size
Procedure, shortened: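 Viability determined by CellTiter-Fluor fluorescence in HepG2 wells also used for the luminescent Caspase-Glo 3/7 read. Compounds were present for 16 hr at 37 C, 5% CO2 before reagent addition.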

[12] = molecular target: Nuclear receptor subfamily 1 group I member 2 (Homo sapiens) (UniProt O75469); assay: Human pregnane X receptor (PXR) small molecule agonists, qHTS assay (AID 1346982); further: nearly all actives have a fitted effect of over 35% in size; further: potency means the concentration at half of the fitted maximal effect
Procedure, shortened: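 Compound-induced hPXR transactivation of a CYP3A4 luciferase reporter was scored in HepG2 PXR-Luc cells over 24 hr at 37 C, 5% CO2, by luminescence.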

[13] = molecular target: Nuclear receptor subfamily 1 group I member 2 (Rattus norvegicus) (UniProt Q9R1A7); assay: Rat pregnane X receptor (rPXR) activation by small molecules, qHTS assay (AID 1346983); conditions: rPXR luciferase reporter cells, One-Glo luminescence, 24 h; max activation: stronger effect = higher value; further: nearly all actives have a fitted effect of over 20% in size
Procedure, shortened: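 Cell-based rPXR activation assay: rPXR cells, 2,000 per well, rested 5hr at 37 C, then exposed to compounds in DMSO for 24 hr at 37 C. Luciferase activity read by One-Glo luminescence after 30 min at room temperature.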

[14] = molecular target: Nuclear receptor subfamily 1 group I member 2 (Homo sapiens) (UniProt O75469); assay: Human pregnane X receptor (PXR) activation by small molecules, qHTS assay (AID 1346985); further: nearly all actives have a fitted effect of over 40% in size
Procedure, shortened: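 DPX-2 cells (HepG2 co-transfected with a PXR response element and a CYP3A4-promoter luciferase construct) were seeded at 2,000 per well, rested 5 hr at 37C, then exposed to DMSO-dissolved compounds for 24 hr. Activation was read as luciferase luminescence.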

[15] = molecular target: Cytochrome P450 2D6 (Homo sapiens) (UniProt P10635); assay: Cytochrome P450 Family 2 Subfamily D Member 6 (CYP2D6) small molecule antagonists: luciferase reporter qHTS assay (AID 1671196); further: nearly all actives have a fitted effect of over 50% in size; further: potency means the concentration at half of the fitted maximal effect
Procedure, shortened: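 Each well received CYP2D6 with its proluciferin substrate and chemical, sat 10 min, then got NADPH regeneration solution for 1 h at room temperature. Luminescence in RLU served as the activity measure.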

[16] = qHTS assay to identify small molecule agonists of the TGF-beta/Smad signaling pathway (AID 1346859; active means well fitted activation curve with a large enough effect in the signal ratio in the repeat runs, not every such curve was filed as active; the % refers to the signal ratio; further: series mostly up to about 77 µM)
Procedure, shortened: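 Fluorescence (ex 405 nm; em 460 and 530 nm) was read 2 h after LiveBLAzer FRET substrate at RT. The preceding compound treatment of overnight-plated SBE-bla HEK293T cells lasted 5 h at 37 C.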

[17] = molecular target: Nuclear receptor subfamily 1 group I member 2 (Homo sapiens) (UniProt O75469); assay: CYP3A4 induction through human pregnane X receptor (PXR) by small molecules, qHTS assay (AID 1346984); further: nearly all actives have a fitted effect of over 40% in size
Procedure, shortened: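 Readings come from a luciferase reporter: DPX-2 cells, which are HepG2 cotransfected with PXR and a CYP3A4-promoter construct, were exposed to test compounds for 24 h at 37C before One-Glo detection.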

[18] = molecular target: Thyrotropin-releasing hormone receptor (Homo sapiens) (UniProt P34981); assay: qHTS assay to identify small molecule antagonists of the thyrotropin-releasing hormone receptor (TRHR) signaling pathway (AID 1346877; active means well fitted inhibition curve with a large enough effect in the repeat runs, not every such curve was filed as active; further: series mostly up to about 51 µM)
Procedure, shortened: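 Following an 18 h incubation at 37 °C and a 2 h calcium dye load, TRHR-HEK293 cells were exposed to compound (5 min, room temperature) and challenged with TRH, 1 nM final.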

[19] = molecular target: Thyrotropin-releasing hormone receptor (Homo sapiens) (UniProt P34981); assay: qHTS assay to identify small molecule agonists of the thyrotropin-releasing hormone receptor (TRHR) signaling pathway (AID 1346891; calls by dose curve; further: potency means the concentration at half of the fitted maximal effect; on activation: series mostly up to about 58 µM)
Procedure, shortened: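 Agonist-mode intracellular calcium readout: kinetic fluorescence over 3 min at 1 s intervals after compound addition to TRHR-HEK293 cells (18 h seeded, 2 h dye-loaded at 37 C). Fifteen concentrations, triplicates.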

[20] = molecular target: Cytochrome P450 2C19 (Homo sapiens) (UniProt P33261); assay: Cytochrome P450 Family 2 Subfamily C Member 19 (CYP2C19) small molecule antagonists: luciferase reporter qHTS assay (AID 1671197); further: nearly all actives have a fitted effect of over 65% in size; further: potency means the concentration at half of the fitted maximal effect
Procedure, shortened: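 P450-Glo CYP2C19 screening system; proluciferin substrate; DMSO compound stocks; 10 min RT preincubation; NADPH regeneration, 1 h at 37C; luciferin detection reagent, 20 min RT; luminescence as RLU.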
On the % scale 0 is the no-effect control and ±100 the full control effect.

Chain of Cytochrome P450 2C19 (Homo sapiens) (P33261 whole entry, looked up): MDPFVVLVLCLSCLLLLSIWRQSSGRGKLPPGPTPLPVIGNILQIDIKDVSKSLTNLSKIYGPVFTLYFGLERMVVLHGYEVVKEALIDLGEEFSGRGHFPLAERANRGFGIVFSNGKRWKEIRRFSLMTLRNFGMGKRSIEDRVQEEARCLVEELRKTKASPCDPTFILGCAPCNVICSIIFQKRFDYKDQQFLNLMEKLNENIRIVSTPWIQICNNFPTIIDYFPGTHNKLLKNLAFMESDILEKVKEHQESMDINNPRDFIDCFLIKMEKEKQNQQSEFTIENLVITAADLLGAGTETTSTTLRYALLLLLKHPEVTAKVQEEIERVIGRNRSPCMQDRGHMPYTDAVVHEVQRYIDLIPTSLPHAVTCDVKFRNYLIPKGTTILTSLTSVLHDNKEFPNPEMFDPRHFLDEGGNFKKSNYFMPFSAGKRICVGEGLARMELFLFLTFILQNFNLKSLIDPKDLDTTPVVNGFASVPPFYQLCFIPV
Chain of Thyrotropin-releasing hormone receptor (Homo sapiens) (P34981 whole entry, looked up): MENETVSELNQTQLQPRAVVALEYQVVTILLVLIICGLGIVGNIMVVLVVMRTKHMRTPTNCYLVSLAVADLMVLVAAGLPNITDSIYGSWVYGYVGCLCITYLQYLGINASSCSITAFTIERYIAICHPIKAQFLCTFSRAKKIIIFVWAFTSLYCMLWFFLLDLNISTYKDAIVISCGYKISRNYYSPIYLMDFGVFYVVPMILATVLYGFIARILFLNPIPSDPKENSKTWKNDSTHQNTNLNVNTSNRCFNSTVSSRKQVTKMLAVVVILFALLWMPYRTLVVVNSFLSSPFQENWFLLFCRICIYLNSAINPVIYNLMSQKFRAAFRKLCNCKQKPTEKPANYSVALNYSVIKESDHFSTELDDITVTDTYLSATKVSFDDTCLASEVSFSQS
Chain of Cytochrome P450 2D6 (Homo sapiens) (P10635 whole entry, looked up): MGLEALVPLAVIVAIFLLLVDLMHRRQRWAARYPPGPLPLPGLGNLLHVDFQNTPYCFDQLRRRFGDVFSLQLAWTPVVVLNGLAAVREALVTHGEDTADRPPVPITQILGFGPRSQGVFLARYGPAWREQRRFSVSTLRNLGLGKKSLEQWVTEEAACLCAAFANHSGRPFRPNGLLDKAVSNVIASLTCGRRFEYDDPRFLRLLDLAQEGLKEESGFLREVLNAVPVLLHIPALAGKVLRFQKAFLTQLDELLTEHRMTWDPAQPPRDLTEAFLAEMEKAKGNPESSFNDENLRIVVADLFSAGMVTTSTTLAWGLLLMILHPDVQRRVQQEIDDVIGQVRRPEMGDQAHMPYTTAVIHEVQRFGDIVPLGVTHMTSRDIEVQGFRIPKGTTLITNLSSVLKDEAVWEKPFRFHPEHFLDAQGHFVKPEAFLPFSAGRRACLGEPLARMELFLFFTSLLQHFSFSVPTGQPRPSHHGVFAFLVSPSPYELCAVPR
Chain of Nuclear receptor subfamily 1 group I member 2 (Rattus norvegicus) (Q9R1A7 whole entry, looked up): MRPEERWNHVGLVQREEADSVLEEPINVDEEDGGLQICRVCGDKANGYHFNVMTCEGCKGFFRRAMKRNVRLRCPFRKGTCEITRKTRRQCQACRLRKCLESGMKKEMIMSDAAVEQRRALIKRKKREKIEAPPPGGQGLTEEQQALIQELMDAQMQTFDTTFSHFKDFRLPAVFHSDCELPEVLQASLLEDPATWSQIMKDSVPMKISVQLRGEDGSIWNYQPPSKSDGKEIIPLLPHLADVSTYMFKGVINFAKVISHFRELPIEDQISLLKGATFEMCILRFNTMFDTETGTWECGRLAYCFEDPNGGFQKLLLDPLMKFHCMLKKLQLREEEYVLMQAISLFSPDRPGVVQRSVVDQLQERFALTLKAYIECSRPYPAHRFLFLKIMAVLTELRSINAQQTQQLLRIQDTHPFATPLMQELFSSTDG
Chain of Nuclear receptor subfamily 1 group I member 2 (Homo sapiens) (O75469 whole entry, looked up): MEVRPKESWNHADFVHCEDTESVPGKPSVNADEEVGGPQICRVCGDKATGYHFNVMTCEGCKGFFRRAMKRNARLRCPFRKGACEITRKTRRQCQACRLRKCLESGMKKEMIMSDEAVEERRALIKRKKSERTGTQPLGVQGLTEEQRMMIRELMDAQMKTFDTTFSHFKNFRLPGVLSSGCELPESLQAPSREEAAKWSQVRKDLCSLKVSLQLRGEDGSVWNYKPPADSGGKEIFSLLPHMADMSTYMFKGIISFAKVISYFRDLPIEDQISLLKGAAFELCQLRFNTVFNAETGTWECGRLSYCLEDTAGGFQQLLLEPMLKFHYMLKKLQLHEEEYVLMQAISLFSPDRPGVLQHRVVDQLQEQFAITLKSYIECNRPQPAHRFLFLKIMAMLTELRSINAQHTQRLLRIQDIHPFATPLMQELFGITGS
Chain of Progesterone receptor (Homo sapiens) (P06401 whole entry, looked up): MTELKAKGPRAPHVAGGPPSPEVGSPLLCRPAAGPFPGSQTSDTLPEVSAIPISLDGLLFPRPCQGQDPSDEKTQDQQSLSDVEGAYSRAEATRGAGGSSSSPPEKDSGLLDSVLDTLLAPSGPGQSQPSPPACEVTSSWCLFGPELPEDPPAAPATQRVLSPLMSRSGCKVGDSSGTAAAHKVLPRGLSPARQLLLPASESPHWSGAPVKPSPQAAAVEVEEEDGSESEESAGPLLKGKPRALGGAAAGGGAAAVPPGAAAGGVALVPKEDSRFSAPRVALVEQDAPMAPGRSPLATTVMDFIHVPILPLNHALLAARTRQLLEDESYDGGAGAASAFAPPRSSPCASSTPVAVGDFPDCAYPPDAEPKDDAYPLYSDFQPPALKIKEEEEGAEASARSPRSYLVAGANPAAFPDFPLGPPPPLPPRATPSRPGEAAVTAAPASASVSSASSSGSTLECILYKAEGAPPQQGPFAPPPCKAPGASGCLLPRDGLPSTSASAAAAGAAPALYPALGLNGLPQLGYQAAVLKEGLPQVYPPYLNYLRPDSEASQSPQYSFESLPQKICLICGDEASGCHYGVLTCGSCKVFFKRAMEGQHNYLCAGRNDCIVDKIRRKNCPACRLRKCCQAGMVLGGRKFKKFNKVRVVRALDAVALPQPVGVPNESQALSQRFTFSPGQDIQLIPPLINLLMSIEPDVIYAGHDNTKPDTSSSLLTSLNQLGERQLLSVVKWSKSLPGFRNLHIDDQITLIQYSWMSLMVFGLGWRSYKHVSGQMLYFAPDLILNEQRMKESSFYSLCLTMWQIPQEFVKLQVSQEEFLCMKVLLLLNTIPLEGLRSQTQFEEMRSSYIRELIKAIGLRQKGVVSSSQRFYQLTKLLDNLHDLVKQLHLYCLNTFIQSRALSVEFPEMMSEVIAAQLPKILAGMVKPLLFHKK

N=c1ccn2c(n1)O[C@H]1[C@H](O)[C@@H](CO)O[C@H]12
inactive: Potency [1] | Potency [2] | Potency [3] | Potency [4] | Potency [5] | outcome [6] | Potency [7] | Potency [8] | Potency [9] | Potency [10] | Potency [11] | Potency [12] | max activation [13] 4.22% | Potency [14] | Potency [15]

O=C(O)C(S)C(S)C(=O)O (stereo not drawn)
inactive: Potency [1] | Potency [2] | Potency [3] | Potency [4] | Potency [5] | outcome [6] | Potency [16] | Potency [7] | Potency [8] | Potency [9] | Potency [10] | Potency [11] | Potency [12] | max activation [13] -9.28% | Potency [17] | Potency [15]

CC(C)O.CC(C)O.CCOC(=O)/C=C(\C)O.CCOC(=O)/C=C(\C)O.[Ti]
inactive: Potency [1] | Potency [2] | Potency [3] | Potency [4] | Potency [5] | outcome [6] | Potency [16] | Potency [7] | Potency [8] | Potency [9] | Potency [10] | Potency [11]

CCN(CC)CCNC(=O)c1cc(Br)c(N)cc1OC
active: Potency [15] 4.9 µM
inactive: Potency [1] | Potency [2] | Potency [3] | Potency [4] | Potency [5] | outcome [6] | Potency [16] | outcome [18] | Potency [19] | Potency [8] | Potency [9] | Potency [10] | Potency [11] | Potency [12] | Potency [20]

CCCCO
inactive: Potency [1] | Potency [2] | Potency [3] | Potency [4] | Potency [5] | outcome [6] | Potency [16] | Potency [7] | Potency [8] | Potency [9] | Potency [10] | Potency [11] | max activation [13] -3.27%

C1CCCNCCC1
inactive: Potency [1] | Potency [2] | Potency [3] | Potency [4] | Potency [5] | outcome [6] | Potency [16] | Potency [7] | Potency [8] | Potency [9] | Potency [10] | Potency [11] | Potency [12] | Potency [15] | Potency [20]

CCCCOC(=O)CCCCCCCC(=O)OCCCC
inactive: Potency [1] | Potency [2] | Potency [3] | Potency [4] | Potency [5] | outcome [6] | Potency [16] | Potency [7] | Potency [8] | Potency [9] | Potency [10] | Potency [11] | Potency [15]
active: Potency [20] 35.6 µM

Cc1ccc(C(=O)Oc2ccc(C(O)CNC(C)(C)C)cc2OC(=O)c2ccc(C)cc2)cc1 (stereo not drawn)
inactive: Potency [1] | Potency [2] | Potency [3] | Potency [4] | Potency [5] | outcome [6] | outcome [18] | Potency [19] | Potency [7] | Potency [8] | Potency [11] | Potency [20]
active: Potency [9] 29.8 µM

COc1ccc(C)cc1[N+](=O)[O-]
inactive: Potency [1] | Potency [2] | Potency [3] | Potency [4] | Potency [5] | outcome [6] | outcome [18] | Potency [19] | Potency [8] | Potency [9] | Potency [10] | Potency [11] | Potency [12] | Potency [15]

CCCCC
inactive: Potency [1] | Potency [2] | Potency [3] | Potency [4] | Potency [5] | outcome [6] | Potency [16] | Potency [8] | Potency [9] | Potency [10] | max activation [13] -1.52% | Potency [17] | Potency [15] | Potency [20]
active: Potency [19] 27.1 µM | Potency [12] 53.6 µM

COC(C)(C)CCO
inactive: Potency [1] | Potency [2] | Potency [3] | Potency [4] | outcome [6] | outcome [18] | Potency [19] | Potency [8] | Potency [9] | Potency [10] | Potency [11] | Potency [12] | Potency [15] | Potency [20]

COCCCN1CCC(NC(=O)c2cc(Cl)c(N)c3c2OCC3)CC1
inactive: Potency [1] | Potency [2] | Potency [3] | Potency [4] | Potency [5] | outcome [6] | Potency [16] | Potency [8] | Potency [9] | Potency [10] | Potency [11]
active: Potency [15] 3.89 µM

O=P(O)(OCc1ccccc1)OCc1ccccc1
inactive: Potency [1] | Potency [2] | Potency [3] | Potency [4] | Potency [5] | outcome [6] | Potency [16] | Potency [7] | Potency [8] | Potency [9] | Potency [10] | Potency [11] | Potency [12] | Potency [15] | Potency [20]

O=C(O)c1ccc(S(=O)(=O)O)cc1C(=O)O
inactive: Potency [1] | Potency [2] | Potency [3] | Potency [4] | Potency [5] | outcome [6] | outcome [18] | Potency [19] | Potency [7] | Potency [8] | Potency [9] | Potency [10] | Potency [15]

Cc1ccc(C(C)OC(=O)C2(C)CCC(C(=O)O)C2(C)C)cc1 (stereo not drawn)
inactive: Potency [1] | Potency [2] | Potency [3] | Potency [4] | Potency [5] | outcome [6] | Potency [16] | Potency [7] | Potency [8] | Potency [9] | Potency [10] | Potency [11] | Potency [15] | Potency [20]

CCNc1cc(O)ccc1C
inactive: Potency [1] | Potency [2] | Potency [3] | Potency [4] | Potency [5] | outcome [6] | outcome [18] | Potency [19] | Potency [7] | Potency [8] | Potency [10] | Potency [11]
active: Potency [9] 60.4 µM | Potency [12] 48 µM | Potency [15] 39.5 µM | Potency [20] 35.2 µM
